HBB splicing = modulators of hemoglobin beta chain splicing | HBB splicing reporter cell assay, activation; EGFP reporter with mutant IVS2-654 intron; response scale: normalised to 500 nM splice-correcting PNA | hit rate 0.06% among 65,000 | Potency, µM (top dose mostly 46.1 µM), for inactives: at the top dose activation, hits mostly activators; also: potency is read from the fitted curve at half-maximal effect; 0% is about no effect
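HeLa cells stably expressing EGFP interrupted by mutant beta-globin intron 2 (IVS2-654), 500/well in 2% FCS. Treated with compound for 2 days at 37C. Splicing correction scored as total well GFP intensity (488 nm excitation, 500-520 nm emission); 500 nM antisense PNA served as control.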
Ub-GFP proteasome = ubiquitin-GFP accumulation via proteasome inhibition. Ubiquitin-GFP reporter cells, proteasome inhibition, GFP fluorescence; response scale: untreated = 0%, 10 µM MG-132 = 100%. Potency, µM (series often up to 45.9 µM), without a hit: at the highest dose activation (GFP accumulation), hits mostly activators. 67,000 tested, under 10 active. AID 526; active = well fitted activation curve with a large enough effect, not every such curve was filed as active; inconclusive = small, poorly fitted or top-dose-only effect, or another doubt; inactive = no such curve, though single readings can be large or run the other way; also: potency is read from the fitted curve at half-maximal effect
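U2OS cells expressing ubiquitin(G76V)-GFP, seeded overnight in 0.5% FBS medium, then treated 4 hr at 37 C across 46 uM to 2.9 nM. GFP-positive cells counted by laser cytometry (488 ex/515 em); %activity scaled between basal and 10 uM MG-132.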
Epigenetic mod = epigenetic modulators derepressing GFP locus in mouse cells. mouse C127i GFP locus derepression, cytometry, 30 h. AID 597. Potency, µM (series often up to 46.1 µM), without a hit: at the top dose GFP derepression (activation). hit rate 0.09% among 68,000; also: % of control where 0% means no effect
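Derepression screen: silenced CMV-GFP reporter in murine C127i cells, 30 h compound incubation at 37 C, washed cells imaged by laser-scanning cytometer to enumerate GFP-expressing objects of 20 to 120 um.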
IkB signaling = IkB pathway inhibition in ABC-DLBCL cells; ABC-DLBCL IkBa-CBG/CBR dual luciferase ratio, 4 h; response scale: scaled: untreated 0%, proteasome inhibitor 100%; AID 445; hit rate 0.04% among 110,000; Potency, µM (doses to about 57.1 µM), for inactives: at the highest dose IkBa stabilization activation; active = well fitted curve in the direction sought with a large enough effect in the signal ratio, not every such curve was filed as active; inconclusive = small, poorly fitted or top-dose-only effect, or a change in a side signal; the % refers to the signal ratio;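 also: potency is read from the fitted curve at half-maximal effect; the direction sought is a rising ratio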
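Curves were fitted separately to fusion (green), unfused (red) and ratio luminescence, then classed by r2, magnitude and activity. Cells: OCI-Ly3, 4 h compound plus doxycycline at 37C; 10 uM MG-132 defined full response.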
Hsp90 Hop PPI = changes Hsp90-Hop TPR2A binding signal, up or down. AID 595. hit rate 0.44% among 71,000. AlphaScreen TPR2A-His6 binding biotin-Hsp90 C-terminal peptide. Potency, µM (doses to about 57 µM), inactives show at the highest dose activity change, negative = inhibition; active = well fitted curve in either direction with a large enough effect; inconclusive = small, poorly fitted or top-dose-only effect, or another doubt; also: potency is read from the fitted curve at half-maximal effect; % is scaled to controls: 0 for no effect and ±100 for the full control effect
Hsp90-TPR2A inh = confirmation and counter-screen of Hsp90 TPR2A co-chaperone interaction disrupters; shares compounds with Hsp90 Hop PPI; activity, negative = inhibition, % at 40 µM or 46 µM, hits read low; hit rate 100% among 45; AID 632; AlphaScreen TPR2A-His6 / biotin-Hsp90 peptide binding;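 active = compound lowering the Hsp90 and TPR2A binding signal, whether or not the linker counterscreen also flagged it as an artifact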
Numbers without * were called inactive; ? = inconclusive; · = no result given; + = active, no number; ! = not active in a repeat; [ ] = remark or other dose. Shown is part of a subset that was picked to be rich in hits. Unless noted, calls follow the shape of the dose curve; as a rule, active = well fitted curve in the direction sought with a large enough effect; inconclusive = small, poorly fitted or top-dose-only effect, or another doubt; inactive = no such curve, though single readings can be large; an effect the other way counts as inactive or inconclusive.

SMILES	HBB splicing	Ub-GFP proteasome	Epigenetic mod	IkB signaling	Hsp90 Hop PPI	others
Cc1cc(N2CCCCC2)n2ncc(-c3ccc(Cl)cc3)c2n1	2.6%[57.5 µM]	0.9%	0.0%	?	25.1µM*
Cc1ccccc1CS(=O)(=O)Cc1ccc(C(=O)NCc2ccccn2)o1	0.7%	0.0%	-2.2%	1.8%	3.98µM*	Hsp90-TPR2A inh=-91.4*[alpha-screen platform artifact]
O=C(CC(c1ccco1)S(=O)(=O)c1ccccc1)c1ccc(F)cc1 (configuration not stated)	·	·	3.16µM*	·	·
COc1ccc(CCNC(=O)c2ccc3c(c2)CCN3S(=O)(=O)c2ccccc2)cc1	·	·	·	-0.5%	·
CC1(C)OCC(CSC2=C(SCC3COC(C)(C)O3)C(=O)c3ncccc3C2=O)O1 (configuration not stated)	?	·	·	·	15.8µM*
CN1CCc2c(sc3c2C(=O)NC(c2ccccn2)N3)C1 (configuration not stated)	3.5%[1.84 µM]	3.8%	-0.4%	-1.7%	15.8µM*	Hsp90-TPR2A inh=-81.3*[alpha-screen platform artifact]
Cc1ccc(C(=O)c2oc3ccccc3c2NC(=O)c2cc(=O)c3ccccc3o2)cc1	·	·	·	-2.9%	·
O=c1c(-c2cccs2)nc2cnc(Oc3ccccc3)nc2n1C1CC1	3.8%	5.8%	2.7%[9.22 µM]	-1.3%[11.4 µM]	20µM*
N#Cc1nc(Cc2cccc3ccccc23)oc1NCCN1CCCCC1	-1.0%	0.1%	5.7%	?	7.94µM*	Hsp90-TPR2A inh=-23.3
COC(=O)[C@@H]1C[C@H]1[C@@H](NC(=O)OCc1ccccc1)c1ccccc1	1.5%	·	·	·	-3.1%
O=C1c2cccnc2-c2ncccc21	-2.1%	-7.5%	2.8%	-0.9%	-25.8%
CCN1C(=S)SC(=O)C1=C1C=C(C)N(Cc2ccco2)C(C)=C1	12.6µM*	-7.9%	8.3%	-2.8%	-18.2%
Oc1c(CN2CCOCC2)cc(COCc2ccccc2)c2cccnc12	-0.8%	0.4%	?	5.6%	1.58µM*	Hsp90-TPR2A inh=-99.7*[alpha-screen platform artifact]
c1ccc(-c2ccc(-c3nc(-c4ccccn4)no3)cc2)cc1	-0.7%	-3.1%	0.0%	?	8.6%
COc1cc(C2C(=O)N(C3CCCCCC3)CC(=O)N2CCc2ccccc2)ccc1OC(C)C (configuration not stated)	·	·	·	-3.1%	·
C[C@@]12C(=O)OC(=O)[C@@]1(C)[C@H]1CC[C@@H]2O1	-1.2%	0.0%	-0.2%[9.22 µM]	3.98µM*!	?
c1ccc(-c2n[nH]c(-c3ccccn3)n2)nc1	-0.1%	5.8%	-5.3%	14.9%	0.2µM*	Hsp90-TPR2A inh=-98.3*[alpha-screen platform artifact]
Cc1cccc2cc(C#N)c(SCC(=O)N3CC(=O)Nc4ccccc43)nc12	?	15.5%	15.8µM*	5.0%	-0.1%
Cc1ccccc1N1C(=O)c2cccc3c(N(C)CCO)ccc(c23)C1=O	20µM*	11.6%	-1.8%	?	11.3%
CN1CCCN(C(=O)c2cc(=O)[nH]c3ccccc23)c2nc3ccccc3nc21	-3.8%	2.7%	2.5%	-0.7%	-4.2%
CN(C)c1ncc2nc(-c3cccs3)c(=O)n(C3CC3)c2n1	0.5%	10.0%	2.4%[9.22 µM]	-4.4%[11.4 µM]	3.98µM*
Oc1c(CN2CCN(c3ccccc3)CC2)cc(Br)c2cccnc12	2.1%[9.22 µM]	-2.4%[9.17 µM]	?	8.7%[11.4 µM]	-13.9%[11 µM]
CCN(CC)S(=O)(=O)c1ccc2c(c1)nc(CN(C)C(=O)Nc1cccc(Cl)c1)n2C	·	·	·	-0.9%	·
CN(O)/C=c1/ccc2c(n1)C(=O)C=CC=2	4.1%[1.84 µM]	7.1%	1.6%	5.5%	2µM*
COc1cc(NS(=O)(=O)c2ccc(C)cc2)c2ncccc2c1	0.5%	-7.8%	2.1%	1.26µM*	-29.3%
SMILES	HBB splicing	Ub-GFP proteasome	Epigenetic mod	IkB signaling	Hsp90 Hop PPI	others
CC(=O)OCC(=O)[C@@]1(O)CC[C@@H]2[C@@H]3CCC4=CC(=O)CC[C@@]4(C)[C@H]3C(=O)C[C@]21C	-1.3%	-5.4%	0.0%	6.1%	-3.1%
Cc1c(Cl)cccc1N1C(=O)c2ccccc2C1=O	-0.3%	-13.0%	0.0%	5.7%	-1.6%
COC(=O)NC(/C(C(=O)OC)=C(\C)NCc1ccccc1)c1ccc2ccccc2c1 (configuration not stated)	3.7%[9.22 µM]	·	·	·	·
COC(=O)Cc1cc(=O)n(-c2nc3ccccc3[nH]2)[nH]1	0.5%	0.4%	1.6%	4.1%	7.94µM*	Hsp90-TPR2A inh=-99.5*[alpha-screen platform artifact]
CCN1C(=S)SC(=O)C1=C1C=C(C)OC(C)=C1	-3.7%	0.0%	27.2%	-4.6%	-18.3%
Cc1cccc2cc(C#N)c(SCC(=O)N3CCC(C)CC3)nc12	0.0%[57.5 µM]	-3.8%	-1.9%	-0.1%	-0.7%
CN1CCCN(C(=O)Cc2c(Cl)cccc2Cl)c2nc3ccccc3nc21	10µM*	-4.7%	3.7%	7.7%	?
Cn1nc(C(=O)NCc2ccccc2Cl)c2c1-c1ccccc1SC2	·	·	·	1.9%	·
CCCc1nc2c(=O)n(C)c(=O)nc-2n(C)n1	·	·	·	·	·	Hsp90-TPR2A inh=+
COc1cccc(-c2cc3nc(-c4ccccc4)cc(N4CCC5(CC4)OCCO5)n3n2)c1	-0.2%[57.5 µM]	4.8%	0.0%	1.6%	20µM*
CNc1oc(Cc2cccc3ccccc23)nc1C#N	3.5%	13.3%	-2.6%	-1.6%	-11.5%
CC(=O)Nc1cc(CN2CCCCC2)c(O)c2ncccc12	0.2%[9.22 µM]	1.3%[9.17 µM]	0.1%[9.22 µM]	0.8%[11.4 µM]	3.98µM*
CCOC(=O)c1c(C)[nH]c(C)c1S(=O)(=O)N1CCCC(C(=O)Nc2ccc(F)cc2F)C1 (configuration not stated)	·	·	·	-0.8%	·
COC(=O)c1cc(-c2ccc3c(c2)OCO3)nc2ccccc12	-1.2%[9.22 µM]	-8.3%	0.0%	?	25.1µM*
Cc1cccc(-c2nc3c4ccccc4nc(N4CCN(c5cc(C)ccc5C)CC4)n3n2)c1	·	·	·	-2.2%	·
COc1ccc(-c2cc3nc4c(c(N5CCC6(CC5)OCCO6)n3n2)CCCC4)cc1	0.5%[57.5 µM]	0.3%	1.6%	?	9.6%
COc1ccccc1CNC(=O)c1cc2cc3ccc(Cl)cc3nc2o1	·	·	·	-2.3%	·
Cc1ccc(C2NC(=O)c3c(sc4c3CCN(C)C4)N2)s1 (configuration not stated)	2.5%[1.84 µM]	-7.1%	0.0%	-1.2%	-10.7%

Bioassay records from PubChem BioAssay.
